Results from PubChem BioAssay.
Activity calls are given as the source filed them.

How the values were obtained:
[1] = E. coli DRC41 culture turbidity changes, primary screen, E. coli filamentation inducer project, strain DRC41, OD650, 48 h (AID 1152);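 also: E. coli MC1000 strain DRC41 lacking acrAB efflux pump and sulA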; settings: E. coli DRC41 (acrAB sulA), higher = more signal, called active from +8 up or from −8 down
[2] = small-molecule binders of probe aLefty1, primary screen, biochemical, small-molecule microarray, 635/667 nm fluorescence (AID 1153); settings: higher = more signal;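 also: score merges spot fluorescence with signal-to-noise ratio from the scanned slide images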
[3] = PSAC antagonists in infected red cells, primary screen, cell-based, P. falciparum Indochina, OD700, 1 h (AID 1154); settings: P. falciparum Indochina infected RBC osmotic lysis, higher = more signal, called active from +8 up or from −8 down
[4] = PSAC antagonists in infected red cells, primary screen, cell-based, P. falciparum Indochina, OD700, 2 h (AID 1155);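 also: lysis reports solute entry through the parasite surface anion channel PSAC; channel blockers reduce lysis of infected cells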; settings: P. falciparum Indochina infected erythrocytes, osmotic lysis OD700; higher = more signal, called active from +8 up or from −8 down
[5] = osmotic lysis modulators in infected erythrocytes, primary screen, PSAC antagonist project, cell-based, P. falciparum Indochina, OD700, 3 h (AID 1156); settings: higher = more signal, called active from +8 up or from −8 down
[6] = PSAC antagonists in infected red cells, primary screen, cell-based, P. falciparum Indochina, OD700, 18 h (AID 1157); settings: P. falciparum Indochina infected erythrocytes, osmotic lysis OD700, 18 h; higher = more signal, called active from +8 up or from −8 down
[7] = modulators of S6 phosphorylation in cells, primary screen, cell-based, A549, cytoblot, luminescence, serum-stimulated (AID 1158); settings: A549 phospho-S6 cytoblot, 5 h, higher = more signal;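 also: serum-stimulated A549 lung adenocarcinoma cells; signal is phosphorylated S6 detected by cytoblot immunostaining with HRP secondary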
[8] = target: NADPH oxidase 2 (Homo sapiens) (UniProt P04839); assay: NOX2-dependent H2O2 signal modulators, primary screen, NOX inhibitor project, cell-based, HEK293-NOX2, PMA-stimulated, Amplex Red fluorescence (AID 1159); settings: 45 min, higher = more signal, called active from +8 up or from −8 down; also: test concentration not given here
[9] = target: NADPH oxidase 4 (Homo sapiens) (UniProt Q9NPH5); assay: NOX4-dependent H2O2 signal modulators, primary screen, NOX inhibitor project, cell-based, HEK293-NOX4, tetracycline-induced, Amplex Red fluorescence (AID 1160); settings: 45 min, higher = more signal, called active from +8 up or from −8 down
[10] = target: NADPH oxidase 5 (Homo sapiens) (UniProt Q96PH1); assay: NOX5-dependent H2O2 signal modulators, primary screen, NOX inhibitor project, cell-based, HEK293-NOX5, Amplex Red fluorescence (AID 1161); settings: HEK293-NOX5, ionomycin, 45 min, higher = more signal
Chain of NADPH oxidase 5 (Homo sapiens) (Q96PH1 whole entry, looked up): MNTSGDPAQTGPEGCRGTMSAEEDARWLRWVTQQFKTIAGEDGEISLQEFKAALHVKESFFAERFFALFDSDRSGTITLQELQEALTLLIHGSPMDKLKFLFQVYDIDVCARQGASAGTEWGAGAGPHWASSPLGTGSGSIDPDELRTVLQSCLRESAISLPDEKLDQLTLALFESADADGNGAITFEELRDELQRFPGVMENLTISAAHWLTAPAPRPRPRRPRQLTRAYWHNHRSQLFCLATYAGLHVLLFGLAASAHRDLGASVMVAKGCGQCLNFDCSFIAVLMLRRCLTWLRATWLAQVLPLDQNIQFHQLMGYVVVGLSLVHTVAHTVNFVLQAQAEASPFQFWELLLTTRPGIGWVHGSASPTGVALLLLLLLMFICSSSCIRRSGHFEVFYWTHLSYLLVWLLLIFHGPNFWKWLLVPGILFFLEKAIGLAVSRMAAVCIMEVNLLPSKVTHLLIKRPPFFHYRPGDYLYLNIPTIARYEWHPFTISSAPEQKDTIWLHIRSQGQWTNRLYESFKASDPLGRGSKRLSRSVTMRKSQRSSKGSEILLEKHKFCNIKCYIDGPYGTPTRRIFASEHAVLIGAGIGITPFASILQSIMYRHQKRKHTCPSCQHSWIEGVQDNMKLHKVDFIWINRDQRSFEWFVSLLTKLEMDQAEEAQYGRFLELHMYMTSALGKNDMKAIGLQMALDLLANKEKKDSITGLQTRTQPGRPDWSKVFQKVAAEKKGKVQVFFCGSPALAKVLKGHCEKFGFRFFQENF

Chain of NADPH oxidase 4 (Homo sapiens) (Q9NPH5 whole entry, looked up): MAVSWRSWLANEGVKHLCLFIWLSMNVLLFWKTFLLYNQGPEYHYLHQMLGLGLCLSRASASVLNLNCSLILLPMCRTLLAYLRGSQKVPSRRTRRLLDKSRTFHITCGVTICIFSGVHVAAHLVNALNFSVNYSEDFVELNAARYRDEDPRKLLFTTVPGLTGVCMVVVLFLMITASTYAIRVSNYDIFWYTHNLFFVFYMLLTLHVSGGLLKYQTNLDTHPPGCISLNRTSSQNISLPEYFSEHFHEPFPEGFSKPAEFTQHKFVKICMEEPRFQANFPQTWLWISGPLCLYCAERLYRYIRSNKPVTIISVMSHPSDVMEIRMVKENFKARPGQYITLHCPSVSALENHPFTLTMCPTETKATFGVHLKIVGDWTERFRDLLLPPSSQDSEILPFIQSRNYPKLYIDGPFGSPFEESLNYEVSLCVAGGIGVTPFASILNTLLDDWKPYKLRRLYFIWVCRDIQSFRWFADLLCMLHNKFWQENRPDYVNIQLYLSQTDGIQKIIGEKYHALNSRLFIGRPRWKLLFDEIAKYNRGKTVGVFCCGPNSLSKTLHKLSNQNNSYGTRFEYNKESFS
Chain of NADPH oxidase 2 (Homo sapiens) (P04839 whole entry, looked up): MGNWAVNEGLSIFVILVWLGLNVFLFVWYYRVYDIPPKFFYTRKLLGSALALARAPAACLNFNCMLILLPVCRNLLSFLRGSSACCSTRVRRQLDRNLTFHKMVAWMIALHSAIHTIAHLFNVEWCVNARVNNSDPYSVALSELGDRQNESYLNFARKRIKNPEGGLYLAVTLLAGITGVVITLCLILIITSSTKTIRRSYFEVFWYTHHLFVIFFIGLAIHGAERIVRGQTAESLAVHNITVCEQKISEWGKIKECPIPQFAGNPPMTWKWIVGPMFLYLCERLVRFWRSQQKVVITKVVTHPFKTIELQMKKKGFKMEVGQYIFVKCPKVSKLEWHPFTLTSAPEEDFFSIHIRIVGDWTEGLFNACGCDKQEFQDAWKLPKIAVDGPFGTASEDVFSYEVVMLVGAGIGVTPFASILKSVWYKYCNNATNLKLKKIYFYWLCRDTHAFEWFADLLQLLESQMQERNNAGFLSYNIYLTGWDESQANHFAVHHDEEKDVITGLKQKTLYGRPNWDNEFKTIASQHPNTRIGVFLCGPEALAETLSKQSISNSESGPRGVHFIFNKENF

| Compound | z-score [1] | composite z-score [2] | z-score [3] | z-score [4] | z-score [5] | z-score [6] | z-score [7] | z-score [8] | z-score [9] | z-score [10] |
| --- | --- | --- | --- | --- | --- | --- | --- | --- | --- | --- |
| CON=C[C@@H](C)[C@H](OCc1ccccc1)C(C)C | -2.85 (inactive) | -0.378 | 0.0221 (inactive) | 0.234 (inactive) | 0.718 (inactive) | -1.37 (inactive) | 0.564 | -0.307 (inactive) | -1.21 (inactive) | -0.786 |
| COC(=O)[C@H]1[C@@H](O)[C@@]2(O)c3ccccc3O[C@@]2(c2ccccc2)[C@@H]1c1ccccc1 | -0.262 (inactive) | -0.193 | 0.249 (inactive) | 0.454 (inactive) | 0.296 (inactive) | 0.148 (inactive) | 0.0192 | -0.481 (inactive) | 0.526 (inactive) | 0.152 |
| CCOC(=O)[C@H](Cc1ccccc1)NC(=O)OC1CC(CCC2CC(CC)=NO2)OC2(CCCC(COC(=O)NCCC(C)C)O2)C1 (stereo not given in full) | -0.0799 (inactive) | -0.101 | 3.14 (inactive) | -0.0787 (inactive) | -0.648 (inactive) | -0.39 (inactive) | -0.459 | -0.405 (inactive) | 0.109 (inactive) | 1.04 |
| COc1ccc(COC(=O)NN=C2C[C@@H](O)[C@@H](O)[C@@H]3[C@@H]4C(=O)N(c5cccc(Oc6ccccc6)c5)C(=O)[C@@H]4CC[C@@H]23)cc1 | -0.367 (inactive) | 0.347 | 4.54 (inactive) | 1.2 (inactive) | 1.28 (inactive) | 0.181 (inactive) | -0.313 | 1.32 (inactive) | 0.56 (inactive) | 1.02 |
| O=C(NN=C1C[C@@H](O)[C@@H](O)[C@@H]2[C@@H]3C(=O)N(C[C@@H]4CCCO4)C(=O)[C@@H]3CC[C@H]12)OCc1ccccc1 | 0.801 (inactive) | 0.318 | 1.35 (inactive) | 0.278 (inactive) | 0.284 (inactive) | 0.404 (inactive) | -0.249 | -0.92 (inactive) | 0.0865 (inactive) | -0.165 |
| COC(=O)[C@H](C)NC(=O)CCC1CC(OC(=O)NCc2ccc3c(c2)OCO3)CC2(CCCC(COC(=O)NCC3CCCCC3)O2)O1 (stereo not given in full) | -0.23 (inactive) | -0.0984 | 0.858 (inactive) | -0.53 (inactive) | -0.508 (inactive) | -0.167 (inactive) | 0.224 | -0.373 (inactive) | 0.62 (inactive) | -0.651 |
| COC(=O)CC=C[C@@H](C)[C@@H](C=NO[C@H](C)c1cn([C@@H]2COC[C@H]2O)nn1)NS(=O)(=O)c1ccc(C)cc1 | 0.876 (inactive) | -0.274 | 1.43 (inactive) | 0.269 (inactive) | 0.785 (inactive) | 0.465 (inactive) | 0.459 | -0.283 (inactive) | 0.891 (inactive) | 0.309 |
| CO[C@H]1COC(=O)CC=C[C@@H](C)[C@H](OC)COC(=O)CCC[C@@H]1C | 0.398 (inactive) | -0.216 | -0.674 (inactive) | -1.22 (inactive) | -0.518 (inactive) | -2.08 (inactive) | -0.0645 | 0.00516 (inactive) | 0.612 (inactive) | 0.863 |
| O=C1C[C@@H](O)[C@@H](O)[C@@H]2[C@@H]3C(=O)N(c4cccc(Oc5ccccc5)c4)C(=O)[C@@H]3CC[C@H]12 | -0.367 (inactive) | 0.0446 | 0.429 (inactive) | 0.0618 (inactive) | -0.195 (inactive) | -0.0653 (inactive) | -0.875 | -0.0166 (inactive) | 0.6 (inactive) | 0.124 |
| CCN1C(=O)[C@H]2[C@H]3[C@H](O)[C@H](O)CC(=NOC[C@H]4O[C@H](c5ccccc5)C=C[C@@H]4Oc4ccc(OC)cc4)[C@@H]3CC[C@H]2C1=O | 0.575 (inactive) | 0.171 | 10.7 (active) | 1.65 (inactive) | 0.622 (inactive) | 0.809 (inactive) | -0.763 | 0.863 (inactive) | 0.91 (inactive) | 0.456 |
| CC(C)CCN1CCc2nc(COc3ccccc3)c3c(c2C1)CO[C@@H](C)C3 | -0.152 (inactive) | 0.0768 | 3.22 (inactive) | 0.326 (inactive) | 0.331 (inactive) | 0.101 (inactive) | -0.356 | 1.2 (inactive) | 0.131 (inactive) | 0.242 |
| COC(=O)CC=C[C@@H](C)[C@@H](C=NOCC[C@@H]1C=C[C@H](OC(C)=O)[C@@H](COC(C)=O)O1)NS(=O)(=O)c1ccc(C)cc1 | 0.385 (inactive) | 0.212 | 0.944 (inactive) | 0.107 (inactive) | -0.113 (inactive) | 0.196 (inactive) | -0.879 | 0.174 (inactive) | 0.911 (inactive) | -0.075 |
| CC(=O)O[C@H]1C2=CO[C@H](C)[C@H]3[C@H]4C5=C([C@H](O)[C@H]6O[C@H]6C5=O)[C@H](OC4C)[C@@]23C(=O)[C@@H]2O[C@@H]21 (stereo not given in full) | -0.16 (inactive) | -0.0477 | -0.312 (inactive) | -0.431 (inactive) | 0.128 (inactive) | 0.1 (inactive) | -1.05 | -0.717 (inactive) | -0.891 (inactive) | -0.242 |
| C[C@H]1CC[C@H]2C(=O)O[C@H](COc3ccc(C(C)(C)C)cc3)CN2[C@@H]1c1ccc(Br)cc1 | -0.421 (inactive) | -0.412 | 0.683 (inactive) | 0.237 (inactive) | -0.889 (inactive) | 0.465 (inactive) | -0.338 | 0.215 (inactive) | 0.644 (inactive) | 0.974 |
| O=c1n(Cc2cc3c(cc2Cl)OCO3)c(=O)n2n1CC[C@@H]1C(=NOCc3ccccc3)[C@H]3O[C@H]3[C@@H](O)[C@@H]12 | 0.112 (inactive) | -0.055 | 0.99 (inactive) | -1.13 (inactive) | 0.434 (inactive) | -2.49 (inactive) | 1.63 | -0.641 (inactive) | 0.153 (inactive) | 0.615 |
| C#CCCCON=C1C[C@@H](O)[C@@H](O)[C@@H]2[C@@H]3C(=O)N(CC)C(=O)[C@@H]3CC[C@@H]12 | -0.229 (inactive) | -0.243 | 0.299 (inactive) | 0.363 (inactive) | -0.26 (inactive) | -0.0637 (inactive) | -0.595 | 0.275 (inactive) | 0.764 (inactive) | -0.64 |
| CCOC(=O)[C@H](Cc1ccccc1)NC(=O)CCC1CC(OC(=O)NCc2cccc3ccccc23)CC2(CCCC(COC(=O)NCCC(C)C)O2)O1 (stereo not given in full) | 0.165 (inactive) | -0.0733 | 15.9 (active) | 1.95 (inactive) | -2.04 (inactive) | -0.492 (inactive) | 0.255 | 1.59 (inactive) | 1.24 (inactive) | 0.101 |
| COC(=O)C1=C(C)N(Cc2ccccc2)[C@]23O[C@](C(=O)OC)(C(=O)N2[C@@H]1c1ccccc1)C(C(=O)OC)=C3C(=O)OC | 0.214 (inactive) | 0.0774 | 2.05 (inactive) | -0.468 (inactive) | 0.323 (inactive) | -1.52 (inactive) | 2.22 | 0.826 (inactive) | 0.109 (inactive) | 2.03 |
| CC(C)=CCCC(C)=CCON=C1C[C@@H](O)[C@@H](O)[C@@H]2[C@@H]3C(=O)N(c4ccc(F)cc4F)C(=O)[C@@H]3CC[C@@H]12 | 0.217 (inactive) | 0.0999 | 4.44 (inactive) | 1.21 (inactive) | 2.06 (inactive) | 1.07 (inactive) | -0.718 | -0.333 (inactive) | -0.0951 (inactive) | 0.0854 |
| CO[C@H]1COC(=O)[C@@H](C)COC(=O)[C@@H](OCc2ccccc2)C=C[C@@H]1C | -0.303 (inactive) | -0.235 | -0.347 (inactive) | 0.32 (inactive) | 0.328 (inactive) | -0.0659 (inactive) | -0.286 | 0.237 (inactive) | 0.566 (inactive) | -0.609 |
| CC(C)C[C@H](NC(=O)CCC1CC(OC(=O)NCc2cccc3ccccc23)CC2(CCCC(COC(=O)NCc3ccccc3)O2)O1)C(=O)NCC(c1ccccc1)c1ccccc1 (stereo not given in full) | 0.576 (inactive) | -0.29 | 8.07 (active) | 1.33 (inactive) | -1.22 (inactive) | 0.688 (inactive) | -0.71 | 0.871 (inactive) | 0.194 (inactive) | -0.0969 |
| CCc1cc2c(nc1CC)CCN(CCC(C)=NO[C@H](C)c1cn([C@H](CO)Cc3ccccc3)nn1)C2 | -0.266 (inactive) | 0.832 | 4.7 (inactive) | 1.3 (inactive) | 1.84 (inactive) | 0.514 (inactive) | 0.917 | -0.221 (inactive) | -0.461 (inactive) | 2.32 |
